# From PubChem
# Compounds with a hit are over-represented: about 7.9% of the library has one in this group of screens.
# MARV entry inh = inhibitors of Marburg virus binding or cell entry; 300,000 tested, 1.8% active; AID 540276; Marburg virus pseudotyped entry inhibition, cell reporter; Potency, µM (doses to about 37.8 µM), actives largely listed as inhibitors; calls by dose curve; tested in HEK293 cells
# Lassa entry inh = inhibitors of Lassa virus binding or cell entry; Lassa virus pseudotype entry inhibition, cell reporter; Potency, µM (titrated, usually from 37.9 µM), usual class: inhibitors; 300,000 tested, 1.2% active; calls by dose curve; tested in HEK293 cells; further: nearly all actives have a fitted effect of over 50% in size
# HCV inh = blocks hepatitis C virus | Huh7.5.1 HCVcc-Cre infection, luciferase reporter, 44 h | Potency, µM (highest dose often 41.8 µM), usual class: inhibitors | 340,000 tested, 3.4% active; active means well fitted inhibition curve with a large enough effect; inconclusive means small, poorly fitted or top-dose-only effect, or another doubt; inactive means no such curve, though single readings can be large or run the other way
#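 Infectious HCVcc-Cre (~0.5 moi) was added to cells just after compound, with cells seeded 4 h earlier at 1,000 per well. Luciferase activity after 44 h culture reported infection; substrate was incubated 15 min at room temperature before reading.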
# HCMV antiviral = human cytomegalovirus inhibition. HFF cells, HCMV-luciferase reporter, 72 h; active compounds read low. activity change, negative = inhibition, % at 57.5 µM. 410,000 tested, 4.5% active. AID 1259415; in the data active means activity change below about -60%; inconclusive means no clear call, values can overlap the other calls; inactive means above about -39%
#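 Luciferase read-out from HCMV-luciferase-infected HFFs (MOI 1 PFU/cell) 72 h post infection at 37C; compounds added after 16 h cell attachment; activity normalized between buffer-only basal and Salinomycin (10uM) inhibitor controls.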
# FMDV antiviral = antivirals against foot and mouth disease virus; FMDV antiviral cell-based qHTS; Potency, µM (series often up to 57.9 µM), actives largely listed as inhibitors; 410,000 tested, 1.2% active; AID 1159524; calls by dose curve; tested in HEK293T cells; further: read-out not given here; nearly all actives have a fitted effect of over 45% in size
# A number is an active result; . = inactive; ? = inconclusive; / = not tested or not shown; + = active, no number; ! = not confirmed by another sample; [ ] = dose if it differs, or a comment.
SMILES,MARV entry inh,Lassa entry inh,HCV inh,HCMV antiviral,FMDV antiviral
Oc1c(I)cc(I)c2cccnc12,.,.,.[8.37 µM],-100,.
COCCNC(=O)Cc1c(C)c2c(cc(C)c3c(C(C)(C)C)coc32)oc1=O,?,?,?,-61,?
COc1cccc(CN(C)C(=O)c2cccc(NC(=O)CC3SC(N4CCCCC4)=NC3=O)c2)c1OC (stereo not drawn),/,/,.,.,?
CCN(CC(=O)Nc1cc(OC)ccc1OC)Cc1nc2ccccc2c(=O)[nH]1,.,.,.,.,.
O=[N+]([O-])c1ccc(Sc2ncccn2)c([N+](=O)[O-])c1,?,?,?,-97,14µM
Cc1cccc(NC(=O)c2ccc(Cn3nc(N4CCN(c5ccccc5)CC4)ccc3=O)o2)c1C,/,.,/,-72,.
COc1cccc(C(O)c2nc(/C=C/c3ccc(C(F)(F)F)cc3)cs2)c1 (stereo not drawn),/,/,/,-62,.
O=C(NCc1ccccc1)c1ccc(-c2ccc(F)cc2)o1,.,6.51µM,?,.,.
Cc1cccc(NC(=O)c2cc(Cl)ccc2[N+](=O)[O-])c1,?,.,.,-83,.
CCC(=O)N[C@@H]1c2ccccc2C2(CCN(Cc3cnc(N(C)C)s3)CC2)[C@H]1OC,/,/,/,/,.
N#Cc1c(NCc2ccccc2)ccnc1NCc1cccnc1,?,.,7.1µM,-80,.
COC(=O)[C@]12CCCCC=C1N(CCc1ccc(OC)c(OC)c1)C(=O)[C@H](CC(=O)NCCCCc1ccccc1)C2,/,/,/,?,.
COc1ccc(COC(=O)NNC(=O)c2ccc(OC)cc2)cc1,.,1.3µM,.,.,.
O=[N+]([O-])c1cc2c(cc1/C=N/n1c(-c3ccccn3)n[nH]c1=S)OCO2,.,.,.,.,.
c1ccc(-n2cnc3cc(NCc4cccs4)ccc32)cc1,?,?,.,?,?
O=C(Nc1ccc(N2CCCCC2)cc1)c1ccc(F)cc1,11µM,?,?,.,.
Cc1ccc(C(=O)NCCSC(C)(C)C)cc1,8.9µM,10µM,.,.,.
CCn1cc([N+](=O)[O-])c(C(=O)Nc2ccc(Cn3nc(C)cc3C)cc2)n1,?,?,.,.,.
O=C1C(F)=CC(COC(c2ccccc2)(c2ccccc2)c2ccccc2)OC1n1cc(F)c(=O)[nH]c1=O (stereo not drawn),?,5.6µM,?,-99,3.2µM
COC(=O)C1=C(C)N(Cc2ccccc2)C(=NCc2ccc3c(c2)OCO3)NC1CCc1ccccc1 (stereo not drawn),.,?,/,/,/
C[C@]12c3[nH]c4ccc(Cl)cc4c3CCN1C(=O)[C@@H](CC(=O)NCCCn1ccnc1)C[C@@H]2C(=O)N1CCCCC1,/,/,?,.,.
CC1(C(=O)NCc2cccc3ccccc23)CCN1Cc1ccc2ccccc2c1 (stereo not drawn),/,/,/,.,.
COc1cc(SC)ccc1C(=O)N1CCc2ccccc21,.,.,.,.,.
CS(=O)(=O)N1CCc2cc(C(=O)Nc3ccc(O)cc3)ccc21,?,.,.,.,.
CCCC(O)(c1ccccc1)C(CN1CCOCC1)c1ccccc1 (stereo not drawn),/,/,.,?,.
SMILES,MARV entry inh,Lassa entry inh,HCV inh,HCMV antiviral,FMDV antiviral
COCCCN1CN(S(=O)(=O)c2ccc(C)cc2C)c2nc3ccccc3nc21,/,/,.,?,.
COc1ccccc1NC(=O)c1cnc(SCC(=O)N2CCOCC2)n(C)c1=O,/,.,/,.,.
COc1ccc(CCN(C)Cc2ccc(C(=O)Nc3ccccc3)cc2)cc1OC,?,?,10µM,-73.2,.
C=C(C)C1CC23C(=O)[C@]4(C(=O)c5ccccc5)C[C@@]5(C)CCC(CC2C1(C)C)(C4=O)[C@@]35OC (stereo partly drawn),.,/,/,/,/
CCOc1ccc(OCC)c(NC(=O)CN(C)S(=O)(=O)c2ccc3nc(C)sc3c2)c1,.,?,?,?,32µM
FC(F)(F)c1cccc(-c2nc3c(NCCc4ccccn4)nccc3[nH]2)c1,/,/,/,.,/
Cc1ccc2c(Cl)cc(Cl)c(O)c2n1,11µM,?,?,-75,10µM!
COc1ccc(CCNC(=O)c2c(C)nn(-c3ccccc3)c2Cl)cc1OC,.,?,.,.,?
COc1ccccc1-[n+]1c(C)cc(/C=C2\Sc3ccccc3N2C)cc1C,/,/,?,-80,4µM
C/C(=N\NC(=S)NCc1ccccc1)c1ccc2ccccc2c1OC(F)F,/,/,13µM,.,.
CC1(C)Cc2c(sc3[nH]c(=S)n(Cc4ccccc4)c(=O)c23)CO1,?,6.51µM,.,.,/
CN1CCN(C(=O)CCn2c(=O)c3cccn3c3cccnc32)CC1,.,.,.,+,.
O=C(NCCOc1ccccc1)c1ccc2c(c1)S(=O)(=O)c1cc(Cl)ccc1C2=O,/,/,.,.,.
Cc1cc(NC(=O)CSC2=NS(=O)(=O)c3ccccc3N2)no1,.,.,.,.,.
CC(C)(C)c1ccc(S(=O)(=O)/C=C\C#N)cc1,2.51µM,/,/,/,39.8µM
C=CCn1c(SCc2nc3ccccc3c(=O)[nH]2)nc2ccccc2c1=O,.,.,.,-61,.
COc1ccc(-c2oc3ncnc(NCCCN(C)C)c3c2-c2ccc(OC)cc2)cc1,/,/,?,-84,?
Cc1cccc(C(=O)OCC(=O)c2c(N)n(CC(C)C)c(=O)n(C)c2=O)c1O,?,?,?,.,.
CCc1c(C2(O)CCCCC2)[nH]c2ccc(C(F)(F)F)cc12,/,/,?,.,40µM
CCOc1nc(Nc2cc(Cl)ccc2OC)nc(OCC)n1,.,.,.,.,.
CN1C2CCC1CC(OC(=O)c1cc(Cl)cc(Cl)c1)C2 (stereo not drawn),7.1µM,?,14µM,.,?
COc1ccc(CN(C)C(=O)c2ccc(OCC(=O)Nc3cccc(C(F)(F)F)c3)c(OC)c2)c(OC)c1,?,?,0.562µM,-83.0,?
Cc1ccc(C(=O)N/C(=C\c2cn(C)c3ccccc23)C(=O)NCCCN2CCOCC2)cc1,.,.,.,.,.
O=C(c1ccccc1Cc1ccccc1)N1CCN(S(=O)(=O)c2ccccc2Br)CC1,13µM,.,?,-72,?
CNC(=O)/C(C#N)=C1\SC(Cc2ccc(F)cc2)C(=O)N1c1ccccc1C (stereo not drawn),/,/,.,.,.
Cc1nc(CC(=O)N2CCC(n3c(C4CCC4)nc4cccnc43)CC2)cs1,/,/,/,/,.
CCN(C(=O)CN1c2ccccc2CC1C)c1c(N)n(Cc2ccccc2)c(=O)[nH]c1=O (stereo not drawn),?,.,.,-64,.
COc1cccc(/C=C/C(=O)Nc2ccc3nc(N4CCN(C)CC4)cc(C)c3c2)c1OC,?,?,/,-105.8,.
